# Laboratory results taken from ChEMBL document CHEMBL1201862, “PubChem BioAssay data set” (2004).
# Hit rate of the full screen: of about 54,000 sequences, about 4,000 (7.4%) were called active. Cut-off read from the data, not from the text of the source: active = GI50 up to about 1.1 µM and inactive = higher. Only a sample is shown. Measured potencies and affinities stand elsewhere.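 A five-concentration, 48-hour dose response in 96-well plates underlies each endpoint, interpolated linearly between surrounding concentrations. At the GI50, growth is halved.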
# Tested on: SNB-75
# Assay: NCI tumour cell line growth inhibition, 48 h
row,Substance,GI50 [µM]
1,"[Bis(aminomethyl)pentamethylenesilane]tetrachloropaltinum(IV), CHEMBL2146204",2.64
2,"[Bis(aminomethyl)diethylsilane]tetrachloroplatinum(IV), CHEMBL2146203",3.8
3,"CISPLATIN, CHEMBL11359",2.84
4,"mu-(1,7-nanodiamine-N,N')bis-(cis-aminedichloroplatimum (II)), CHEMBL2146215",12.4
5,"cis-Bis[[(trimethylsilyl)methyl]amino]tetrachloroplatinum(IV), CHEMBL2146191",15
6,"[Bis(aminomethyl)ethylmethylsilane]tetrachloroplatinum(IV), CHEMBL2146192",3.53
7,"[Bis(aminomethyl)dimethylsilane]tetrachloroplatinum(IV), CHEMBL2146190",11.5
8,"[Bis(aminomethyl)pentamethylenesilane]dichloropaltinum(II), CHEMBL2146202",2.9
9,"[Bis(aminomethyl)tetramethylenesilane]dichloropaltinum(II), CHEMBL2146205",29.5
10,"[Bis(aminomethyl)dimethylsilane]dichloroplatinum (II), CHEMBL2146201",9.23
11,"[Bis(aminomethyl)tetramethylenesilane]tetrachloropaltinum(IV), CHEMBL2146189",5.7
